In PubChem BioAssay AID1775 (NMMLSC, 2009):
Hit rate of the full screen: of about 220,000 compounds, about 820 (0.37%) were called active. No stated cut-off is given here; in the data, active means fluorescence above about 47; inactive means the rest. The sample as a whole holds a higher share of actives than the screen did.

Assay: green autofluorescence of compounds with avidin beads – biophysical, 488/530 nm, flow cytometry, artefact control, profiling panel (AID 1775)
Settings: compound fluorescence 488/530 nm, at 10 µM, hits give high values

Structure (SMILES) | fluorescence (KMESF)
Fc1cccc(Cl)c1CSc1ccc(-c2ccco2)nn1 | 49 (active)
COc1cc(C(=O)NCc2nnc(SCC(=O)Nc3nc4ccc(C)cc4s3)o2)cc(OC)c1OC | 19 (inactive)
Cc1[nH]nc(SCC(=O)NCC(C)C)c1[N+](=O)[O-] | 6 (inactive)
O=C(CN1C(=O)NC2(CCCCCC2)C1=O)NC1CC1 | 14 (inactive)
O=C(/C=C/c1ccc(Cl)c([N+](=O)[O-])c1)c1ccc(O)cc1 | 6 (inactive)
O=C(Cc1cccs1)Nc1cccc(-c2nc3ccccc3[nH]2)c1 | 14 (inactive)
CC(CNC(=O)c1ccc(Br)o1)NC(=O)c1ccc(Br)o1 (stereo not given) | 48 (active)
COc1ccc(CCNC(=O)C2CC3Cn4c(nc5cc(C)c(C)cc54)C3N2C)cc1 (stereo not given) | 8 (inactive)
Cn1c(=O)c2c(ncn2CCc2ccccc2)n(C)c1=O | 11 (inactive)
Cc1cc(OC(=O)c2ccccc2)c([N+](=O)[O-])c(=O)[nH]1 | 13 (inactive)
O=C(COc1cccc(-n2cnnn2)c1)NCCC1=CCCCC1 | 5 (inactive)
COc1ccccc1NC(=O)C[n+]1ccccc1 | 10 (inactive)
CCOC(=O)c1sc(NC(=O)CSc2n[nH]c(CC)n2)nc1C | 15 (inactive)
Cc1ccc(NC(=O)Nc2nnc(-c3ccncc3)s2)cc1 | 6 (inactive)
Cc1ccccc1CS(=O)(=O)CC1(O)CCN(C(=O)c2cccc(C(F)(F)F)c2)CC1 | 88 (active)
COc1cc(OC)cc(-c2nc3nc(C)c(CCC(=O)NCc4ccco4)c(C)n3n2)c1 | 59 (active)
CC(=O)N/N=C(\C)c1ccc(Br)cc1Br | 173 (active)
Cc1ccc(S(=O)(=O)/N=C(/NC(=S)Nc2c(C)n(C)n(-c3ccccc3)c2=O)c2ccccc2)cc1 | 53 (active)
CS/C(=C\[N+](=O)[O-])Nc1ccc(C)cc1 | 12 (inactive)
COc1cc(/C=C/C(=O)OCC(=O)N2CCOCC2)ccc1OCC#N | 10 (inactive)
O=C(NCCCc1ccccc1)C1CCC(CNc2c(N3CCCCC3)c(=O)c2=O)CC1 (stereo not given) | 7 (inactive)
O=C1NC2(CCCCCC2)C(=O)N1CCS(=O)(=O)Oc1ccccc1 | 12 (inactive)
Cc1ccccc1CN1CCN(C(=O)c2cccc(F)c2)CC1 | 4 (inactive)
O=C(CCc1ccccc1)NCCc1cccs1 | 6 (inactive)
C/C(=N/Nc1ccc(Cl)cc1)c1cnnc(-c2ccccc2)n1 | 21 (inactive)
COc1cccc(C(=O)N2CCCC(CCC(=O)NCc3ccc(F)c(F)c3)C2)c1 (stereo not given) | 8 (inactive)
CN(CC(=O)NC1CCCCC1)S(=O)(=O)c1ccc(Br)s1 | 32 (inactive)
CC(=O)c1cnc(-c2ccccc2)s1 | 9 (inactive)
O=C(NC1CC1)c1cccc(Br)c1 | 4 (inactive)
CC(=O)N(OCc1ccc(OC(C)C)c(Cl)c1)C(C)=O | 8 (inactive)
